Pf growth 96h – inhibits malaria parasite growth, 96 h; P. falciparum luciferase reporter growth, 96 h; 320,000 compounds, 6.9% hits; Potency, µM (doses to about 28.7 µM), usual class: inhibitors; AID 504834
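Readout is luminescence from an integrated firefly luciferase in P. falciparum. Red cells, 2% hematocrit and 0.05% parasitemia final, were cultured with compound through two parasite generations (96 hours) at 37 C, 5% CO2.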
CHX counter – counter-screen for Shiga toxin inhibitors: cycloheximide protein synthesis inhibition | cell reporter, cycloheximide protein synthesis inhibition counterscreen | max response, % | 300,000 compounds, 12% hits | AID 2314; in the data active means max response mostly above about 13%, no sharp cut-off; inactive means mostly below about 14%; further: read at 38.3 µM for the half of the compounds with a filed dose
Pf growth 48h – inhibits P. falciparum growth in the first generation, 48 h | P. falciparum luciferase growth in erythrocytes, 48 h | Potency, µM (top dose mostly 28.7 µM), actives largely listed as inhibitors | 310,000 compounds, 5.9% hits
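Growth was read as firefly luciferase luminescence after a 48 h, 37 C, 5% CO2 exposure of compounds to reporter-bearing P. falciparum cultures (0.1% parasitemia, 2% hematocrit final) in Albumax-supplemented RPMI 1640.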
LASV entry inh – inhibitors of Lassa virus binding or cell entry | Lassa virus pseudotype entry inhibition, cell reporter | Potency, µM (series often up to 37.9 µM), most hits filed as inhibitors | 300,000 compounds, 1.2% hits; calls by dose curve; tested in HEK293 cells; further: nearly all actives have a fitted effect of over 50% in size
Shiga inhibitor – Shiga toxin inhibition; Vero cells, Shiga toxin protein synthesis inhibition reporter; inhibition, % at 38.7 µM; 290,000 compounds, 9.2% hits; in the data active means inhibition mostly above about 28%, no sharp cut-off; inactive means mostly below about 43%
Marburg entry inh – Marburg virus entry inhibition; Marburg virus pseudotyped entry inhibition, cell reporter; Potency, µM (doses to about 37.8 µM), actives largely listed as inhibitors; 300,000 compounds, 1.8% hits; AID 540276; calls by dose curve; tested in HEK293 cells
Numbers stand for hits; – = inactive; ? = inconclusive; · = not tested or not shown; [ ] = remark or other dose. The list is not random: actives were taken first. Their share in the collection is about 19%. Unless noted, the call rests on the fitted dose curve; in most records, active means well fitted inhibition curve with a large enough effect; inconclusive means small, poorly fitted or top-dose-only effect, or another doubt; inactive means no such curve, though single readings can be large or run the other way.

SMILES	Pf growth 96h	CHX counter	Pf growth 48h	LASV entry inh	Shiga inhibitor	Marburg entry inh
CC(C)NCC(O)COc1ccc(CC(N)=O)cc1 (stereo unspecified)	–	–	–	–	–	–
COc1cc(OC)cc(C(=O)NC(C)CCc2ccccc2)c1 (stereo unspecified)	?	–	–	·	–	·
O=[N+]([O-])c1ccc(N2CCc3ccccc3C2)cc1	–	26.0	–	·	·	·
Cc1ccc(CCNC(=O)c2cc(C)nn2-c2ccccc2)cc1	–	–	–	·	–	·
COc1ccc2c(CC(=O)Nc3ccc(N4CCOCC4)cc3)coc2c1	?	–	?	·	–	·
O=C1CCCc2nc(N3CCN(c4ccccc4)CC3)ncc21	–	–	–	?	–	?
C/C(=N\Nc1nc(-c2ccccc2O)nc2ccccc12)c1ccccc1	?	–	0.522µM	–	–	–
COc1ccc2cc(C(=O)C3CCCN(C(=O)c4ccnn4C)C3)ccc2c1 (stereo unspecified)	?	–	?	·	39	·
c1ccc(CCn2c3ccccc3c3nnc(SCc4ccc5nonc5c4)nc32)cc1	?	–	·	5.8µM	–	3.3µM
COC(=O)CNC(=O)COC(=O)/C=C/c1ccc2ccccc2n1	–	20.2	?	–	32.1	–
CCOC(=O)c1ccc(NCCc2ccc(OC)c(OC)c2)c(N)c1	?	–	9.3µM	?	–	–
CC(C)CN(CC(C)C)c1nnc(NC(=O)Nc2cccc(C(F)(F)F)c2)s1	·	·	·	–	·	–
CCC(=O)Nc1cccc(-c2ccc(N3CCN(C)CC3)nn2)c1	–	15.9	–	·	73.7	·
O=C(c1cnc2n(c1=O)CCS2)N(c1ccccc1)C1CCCCC1	6.6µM	–	?	–	–	–
CN1CCCN(C(=O)c2cc(-c3ccc(Cl)c(Cl)c3Cl)nc3ccccc23)CC1	?	–	–	–	–	–
CCN1CCCC1CNc1ncnc2c1[nH]c1ccc(Cl)cc12 (stereo unspecified)	1.47µM	–	0.657µM	?	–	–
Cc1ccc(NC(=O)Cn2nc(C)c([N+](=O)[O-])c2C)cc1Cl	–	–	–	–	–	–
CCN(CC(=O)NCc1cccs1)C(=O)/C=C/c1ccc(OC)cc1OC	–	·	–	–	·	–
CC(C)CNC1CCS(=O)(=O)C1 (stereo unspecified)	–	–	–	·	–	·
C=CCn1c2ccccc2c2nnc(SCN3C(=O)c4ccccc4C3=O)nc21	–	–	–	–	–	–
O=C(Nc1nc(-c2cccc([N+](=O)[O-])c2)cs1)C(c1ccccc1)c1ccccc1	–	–	?	?	–	?
COCCn1c(SCC(=O)Nc2ccc(F)cc2)nc2c([nH]c3ccccc32)c1=O	3.3µM	–	?	·	–	·
O=C1c2ccccc2C(=O)N1CCCCSc1nnc2ccccn12	?	–	13µM	–	–	–
COc1ccc2oc(=N)c(C(=O)Nc3ccc(Cl)cc3)cc2c1	?	–	–	·	·	·
COc1cccc(-c2nn(Cc3ccccc3)cc2CO)c1	–	45	–	–	90	–
SMILES	Pf growth 96h	CHX counter	Pf growth 48h	LASV entry inh	Shiga inhibitor	Marburg entry inh
COc1cc(/C=C/c2[nH]c(=O)[nH]c(=O)c2[N+](=O)[O-])ccc1OCCC(C)C	–	–	–	?	–	–
COc1ccc2oc(=N)c(C(=O)Nc3ccc(C)cc3)cc2c1	?	–	–	·	–	·
CCCN(CCC)S(=O)(=O)c1ccc(Cl)c([N+](=O)[O-])c1	–	–	–	?	–	?
CCN(CC)C(=O)c1c2c(nc3ccccc13)-c1ccccc1CC2	?	–	7.4µM	–	–	?
CC(C)(CNC(=O)c1ccc(NS(=O)(=O)c2ccc(F)c(F)c2)cc1)N1CCOCC1	–	·	–	–	·	–
CCOC(=O)CSc1nnc(Cc2ccccc2)n1Cc1ccco1	?	–	–	–	–	–
Cc1cc(C)cc(C(=O)Nn2cnnc2)c1	–	–	–	–	–	–
CCCCSCc1ccc(C(=O)O)o1	–	–	–	–	–	?
O=C(CCOc1ccccc1)N1CCN(c2ccc(O)cc2)CC1	?	46.7	–	?	62.9	?
CCN(CC)CCNC(=S)Nc1ccc2nc(N3CCOCC3)cc(C)c2c1	–	–	–[0.00184 µM]	·	–	·
C/C(=N/NS(=O)(=O)c1cc(C)ccc1C)c1ccc2c(c1)OCO2	11.7µM	–	–	–	–	–
Cn1cnc([N+](=O)[O-])c1Nc1ccc(O)cc1	?	–	–	–	–	–
O=c1c(Cl)c(N2CCN(c3ccc(F)cc3)CC2)cnn1-c1nc2ccccc2s1	–	39	–	–	75	?
CCn1c(CN2CCN(C(c3ccccc3)c3ccccc3)CC2)nc2c1c(=O)n(C)c(=O)n2C	3.29µM	–	·	?	–	?
CN1CCCC1C(O)(c1ccccc1)c1ccccc1 (stereo unspecified)	·	·	·	–	·	–
CCNc1nc(SC(C)C(=O)Nc2ccccc2)nc(N2CCOCC2)n1 (stereo unspecified)	?	–	–	–	–	–
CCN(CC)S(=O)(=O)c1cc(NC(=O)CNc2cccc(S(=O)(=O)N3CCCC3)c2)ccc1C	?	·	12µM	?	·	?
CNC(=O)CSc1nnc(-c2ccco2)n1-c1cccc(C)c1	–	–	–	–	–	?
COC(=O)c1ccsc1NC(=O)CN1CCN(c2ncccn2)CC1	–	–	12µM	?	–	?
CCOC(=O)CSc1nc2cc3c(cc2cc1C#N)OCCO3	–	33	–	?	91	–
NS(=O)(=O)c1ccc(CCNC(=O)c2cc(-c3ccc(Br)cc3)nc3ccccc23)cc1	?	–	?	·	–	·
Cc1ccc(S(=O)(=O)N/N=C\c2ccc([N+](=O)[O-])o2)cc1C	4.1µM	–	–	?	–	–
Cn1c(NC(=O)c2cc(-c3ccc4c(c3)OCO4)nc3ccccc23)cc(=O)n(C)c1=O	–	43.2	–	–	–	–
COc1ccc(N(CC(=O)Nc2cc(C)ccc2C)S(=O)(=O)c2ccccc2[N+](=O)[O-])c(OC)c1	–	–	2.94µM	?	–	?
NC(=O)c1ccsc1NC(=O)CCc1ccccc1	–	44	–	·	·	·
N#CCC(=O)N/N=C\c1cccc(OC/C=C/c2ccccc2)c1	?	53	–	?	122	?
CC1Cc2nc(SCC(=O)Nc3nccs3)n(Cc3ccccc3)c(=O)c2S1 (stereo unspecified)	1.5µM	–	3.3µM	·	–	·
Cc1cc(-c2nnnn2-c2ccc(C(F)(F)F)cc2)no1	–	–	–	–	–	–
OC(CNCc1cccc(Br)c1)c1ccccc1 (stereo unspecified)	10.4µM	–	3.7µM	–	–	?
O=C(O)c1cccc(NC(=S)NC(=O)c2ccc(-c3ccccc3)cc2)c1	–	46	–	–	143	?
